ALR H2O2 inh – inhibitors of human sulfhydryl oxidase ALR; P55789; purified ALR, DTT oxidation, H2O2 HRP-luminol luminescence; inhibition, % (no concentration beside the values); actives 3.8% (n = 290,000); AID 485317;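 active means mean replicate inhibition above about 79%, with every replicate also reaching it, limit read from the data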
AI-2 QS mod – Vibrio harveyi AI-2 quorum sensing modulation; Vibrio harveyi JMH597 AI-2 luminescence/OD600 ratio, 9 h; active compounds read low; strain lacks LuxN and CqsS sensors; 0 = neutral-control median; activity change, % at 7.5 µM; actives 0.4% (n = 300,000); AID 2094; in the data active means activity change below about -75%, passing the limit was not always enough;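 further: luminescence divided by OD600 gain over 9 h not by final OD600 alone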
PREPL inhibitor – human PREPL enzyme inhibition; Q4J6C6; recombinant PREPL, fluorescence polarization activity-based probe; inhibition, % at 5.96 µM; actives 0.68% (n = 320,000); AID 2751; in the data active means inhibition above about 43%;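 further: 0% = enzyme with DMSO and 100% = wells lacking enzyme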
CHT PAM – allosterically activates the human high affinity choline transporter. CHT-expressing cells, membrane potential dye, choline EC20; active compounds read high; LV-AA mutant CHT in HEK293 cells. AID 488977. actives 0.49% (n = 310,000). B-score at 10 µM;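 active means initial fluorescence not abnormally high and integrated response B-score, plate-corrected, over 3 SD above library mean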
CHT block – inhibits the human high affinity choline transporter | Q9GZV3 | CHT-expressing cells, membrane potential dye, choline response; active compounds read low | B-score at 10 µM | actives 0.86% (n = 310,000) | AID 488975;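 active means B-score over 3 SD under the library average, and starting fluorescence ratio not unusually high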;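 further: choline stimulus applied at its EC90 after an EC20 pre-addition; B-score computed on integrated fluorescence ratio after choline addition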
* marks the source's active call; other numbers are inactive results; i = inactive; ? = inconclusive; . = not tested or not shown. A selection: hits, their analogues and other compounds. The true share with any hit is near 5%.

SMILES	ALR H2O2 inh	AI-2 QS mod	PREPL inhibitor	CHT PAM	CHT block
COc1cc(OC)c2ccc(=O)oc2c1C(CC(=O)N1CCCC1)c1ccc(N(C)C)cc1 (centres undefined)	99*	-3	6	i	i
O=C(CSC1=Nc2ccccc2C2CC=NN12)NCc1ccco1 (centres undefined)	99*	.	-3	.	.
CC(=O)Nc1ccccc1-c1nnc(SCc2ccccc2Cl)[nH]c1=O	99*	18	-2	i	i
CC(=O)c1ccc(-c2ccc(C(=O)NC3CC(C)(C)NC(C)(C)C3)o2)cc1	98*	13	-40	i	i
O=C(CCCCCNC(=O)N1CCn2c1nc1ccccc12)N[C@H](C(=O)O)c1ccccc1	-30	11	2	i	i
COC(=O)C1=C(C)NC(=O)NC1c1ccc(OC(=O)c2ccco2)cc1 (centres undefined)	2	32	36	i	i
COc1ccc(C(CCNCc2ccc(N(C)C)cc2)c2ccccc2OC)cc1 (centres undefined)	-4	9	.	i	i
Cc1cc(=O)[nH]c(N/N=C/C2=C(N3CCOCC3)C(=C\c3ccc(Cl)cc3)/CC2)n1	98*	6	38	i	i
O=C(Cc1ccccc1)NC(NCCc1ccccc1)C(Cl)(Cl)Cl (centres undefined)	-19	19	-35	i	i
Cc1ccc(N(CC(=O)N/N=C/c2cc(C)n(-c3ccccc3C)c2C)S(C)(=O)=O)cc1	0	19	7	i	-7*
Cc1ccc(NC(=O)CSCC(=O)N(C)CC(=O)Nc2cccc(F)c2)cc1	99*	25	-2	i	i
Nc1ccc(N2CCCCCC2)cc1	99*	.	17	i	i
Nc1nonc1C(=O)N/N=C/c1cc(Br)ccc1O	-6	-89*	-1	i	i
Cc1ccc(NC(=O)N/C=C/c2ccco2)cc1C	87*	29	6	i	i
O=C(C1CC(=O)N(C2CCCC2)C1)N1CCN(c2cccc(Cl)c2)CC1 (centres undefined)	0	27	2	i	i
COc1ccc(C(=O)C2CCCN(Cc3cnc(N4CCCC4)s3)C2)cc1OC (centres undefined)	98*	28	2	i	i
c1ccc(NNC2=NCCCCC2)cc1	99*	-2	6	i	i
COc1ccccc1NS(=O)(=O)c1cccc(N2CC(O)=C(c3ccccc3)C2=N)c1	.	4	8	i	i
Cn1c(CCN2CCN(c3ccccn3)CC2)nc2cc(NC(=O)COc3ccccc3)ccc21	-16	36	14	i	i
Cc1cc(F)ccc1NCc1ccccc1[N+](=O)[O-]	99*	4	-8	i	i
COc1cccc(NC(=S)NNC(=O)Cn2nc(C(F)F)cc2C(F)F)c1	84*	4	-3	i	i
COC(=O)/C(=N/Nc1ccccc1)N1CCCc2ccccc21	.	12	-3	i	i
COc1cccc(NC(=O)CCc2nnc3ccc(N4CCN(c5cccc(OC)c5)CC4)nn23)c1	-4	6	9	i	i
CC(NC(=O)C1CCCC1)c1ccc(Br)cc1 (centres undefined)	.	3	-4	i	i
CCCC(=O)NC(c1ccc(N(C)C)cc1)c1ccc2cccnc2c1O (centres undefined)	90*	-90*	9	i	i
SMILES	ALR H2O2 inh	AI-2 QS mod	PREPL inhibitor	CHT PAM	CHT block
CCN(CC)c1ccc(/C=C2\CCC(/C=N/NC(=O)c3ccc(=O)n(C)c3)=C2N2CCOCC2)cc1	100*	20	14	i	i
Cc1ccccc1N(CC(=O)Nc1ccccc1C(=O)NCc1ccco1)S(=O)(=O)c1ccccc1	8	13	0	i	i
O=C(CCCNc1ccccc1)N/N=C/c1cccs1	98*	17	9	i	i
CC(=O)c1c(-c2ccccc2)[nH]c2ccccc12	-9	50	-3	i	i
Cc1c(C(=O)N2CCN(CCc3ccccn3)CC2)oc2ccc(F)cc12	7	7	-1	i	i
CCN(CC)c1ccc(/C=N/NC(=O)CNC(=O)c2ccc3c(c2)OCCO3)cc1	87*	34	14	i	i
CN(C)c1ccc(NC(=O)CCN2CCN(c3ccccn3)CC2)cc1	99*	32	6	i	i
COc1ccc(-c2oc3c(CC=C(C)C)c(O[C@@H]4O[C@H](CO)[C@@H](O)[C@H](O)[C@H]4O)cc(O)c3c(=O)c2O[C@@H]2O[C@@H](C)[C@H](O)[C@@H](O)[C@H]2O)cc1	17	17	-6	i	i
ClCc1csc(-c2ccc(Cl)cc2)n1	98*	1	2	i	i
COc1cc(CNc2ccccc2)c([N+](=O)[O-])cc1OC	?	31	1	i	i
O=C(CSc1nnc(CSc2nc3ccccc3s2)o1)NC1CCCCC1	-8	21	18	i	i

Screening data (PubChem)
